Inconclusive results are not listed. Calls of active or inactive are those of the source. Unless noted, calls come from the whole dose curve; as a rule, active = well fitted curve in the direction sought with a large enough effect; inconclusive = small, poorly fitted or top-dose-only effect, or another doubt; inactive = no such curve, though single readings can be large; an effect the other way counts as inactive or inconclusive.
What was measured:
[1] = Cell Viability - BJ (AID 421; calls by dose curve;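 note: potency is the fitted concentration of half-maximal effect; cells exposed to compound for 40 hours at 37 °C before readout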); details: BJ fibroblast viability, qHTS
Outline: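 Quantitative HTS: ATP depletion in BJ cells after 40 hr compound exposure in complete culture medium, detected with CellTiter-Glo; AC50 from standard Hill fits.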

[2] = Cell Viability - Jurkat (AID 426;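 active = dose-dependent loss of cell ATP signal giving a full or clear fitted curve, ranked by lower potency value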; note: potency is the fitted concentration of half-maximal effect); details: qHTS
Outline: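 Jurkat (clone E6-1, human T-cell leukemia) cells, 5000/well in complete medium, were exposed to compound for 40 hr at 37 °C. Viability was read as intracellular ATP by CellTiter-Glo luminescence; AC50 came from Hill fits of concentration-response data.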

[3] = Cell Viability - Hek293 (AID 427;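 active = compounds whose dose-response curve shows a full or clear partial loss of cell viability, called from curve shape rather than a numeric limit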;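 note: potency is the fitted concentration of half-maximal effect; cells exposed to compound for 40 hours at 37 °C before reading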); details: qHTS
Outline: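 AC50 values derive from Hill-modelled concentration-response of ATP-based luminescence, normalized between DMSO-only and 100 uM tamoxifen controls. Cells were exposed in complete culture medium for 40 hr at 37 °C before detection.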

[4] = Cell Viability - MRC5 (AID 434; calls by dose curve;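 note: potency is the fitted concentration of half-maximal effect; potency reflects cytotoxicity seen as loss of intracellular ATP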); details: MRC5 lung fibroblast viability, qHTS
Outline: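 MRC5 normal human lung fibroblasts, 1500 cells/well, exposed to compound for 40 hr at 37 C. Cellular ATP was read by CellTiter-Glo luminescence; data normalized to DMSO and 100 uM tamoxifen, with AC50 from Hill fits.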

[5] = molecular target: Mitogen-activated protein kinase 10 (Mus musculus) (UniProt Q61831); test: JNK3 AlphaScreen Assay (AID 530; active = well fitted curve in either direction with a large enough effect, not every such curve was filed as active;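 note: kinase came from lysate of stimulated human HepG2 cells; signal reports phosphorylation of biotinylated GST-cJun 1-79 at Ser73 with 10 µM ATP; % is set by controls: 0 for no effect and ±100 for the full control effect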); details: JNK3 lysate, c-Jun phosphorylation; series mostly up to 57.1 µM
Outline: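 qHTS format: compounds tested as titrations against IL-1beta/TNF-alpha-activated HepG2 lysate JNK3 with biotin-GST-cJun substrate and 10 uM ATP at room temperature. Loss of anti-phospho-cJun AlphaScreen signal indicates inhibition.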

[6] = Cell Viability - N2a (AID 540); details: N2a mouse neuroblastoma cell viability; activity change, negative = cytotoxicity: at 92.2 µM (top of the series);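 note: plate controls were DMSO alone for no effect and tamoxifen control for full effect; nearly all actives have a fitted effect of over 45% in size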
Outline: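 Mouse neuroblastoma N2a cells (1500/well) were preincubated 5 hr at 37 °C, then exposed to compounds for 40 hr at 37 °C in complete medium. Viability was read as intracellular ATP by CellTiter-Glo luminescence; AC50 from Hill fits.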

[7] = Cell Viability - NIH 3T3 (AID 541); details: NIH 3T3 cell viability, qHTS; activity change, negative = cytotoxicity: at 92.2 µM (top of the series);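 note: plate controls were DMSO alone for no effect and tamoxifen positive control for full effect; nearly all actives have a fitted effect of over 25% in size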
Outline: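 NIH 3T3 mouse embryo fibroblasts (1000 cells/well) were plated in complete medium and treated with compound for 40 hr at 37 °C. Viability was read as intracellular ATP by CellTiter-Glo luminescence; AC50 values came from Hill-equation fits of concentration-response data.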

[8] = Cell Viability - HUV-EC-C (AID 542); details: HUV-EC-C endothelial cell viability, qHTS; series mostly up to 92.2 µM; note: % is set by controls: 0 for no effect and ±100 for the full control effect; nearly all actives have a fitted effect of over 35% in size
Outline: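 HUV-EC-C normal human vascular endothelial cells, 1000 cells/well, pre-incubated 5 hr at 37 °C, then exposed to compounds for 40 hr at 37 °C in complete medium. Viability measured as intracellular ATP by CellTiter-Glo luminescence; AC50 from Hill fits.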

[9] = Cell Viability - H-4-II-E (AID 543); details: H-4-II-E rat hepatoma viability; series mostly up to 92.2 µM; note: % is set by controls: 0 for no effect and ±100 for the full control effect; nearly all actives have a fitted effect of over 35% in size
Outline: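 Rat hepatoma H-4-II-E cells (1500/well) were plated, incubated 5 hr at 37 °C, then exposed to compounds for 40 hr at 37 °C. Cellular ATP was read by CellTiter-Glo luminescence; AC50 came from Hill-equation fits of concentration-response data.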

[10] = Cell Viability - SH-SY5Y (AID 544); details: SH-SY5Y neuroblastoma cell viability; series mostly up to 92.2 µM; note: nearly all actives have a fitted effect of over 55% in size
Outline: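 Human neuroblastoma SH-SY5Y cells (1500/well) in complete medium were exposed to compounds for 40 hr at 37 °C; intracellular ATP was then quantified by CellTiter-Glo luminescence after 20 min at room temperature. AC50 came from Hill-equation concentration-response fits.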

[11] = Cell Viability - Renal Proximal Tubule (AID 545); details: renal proximal tubule cells viability, primary cells of rat origin; at 91.7 µM (top of the series); note: nearly all actives have a fitted effect of over 40% in size
Outline: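 Rat renal proximal tubule primary cells, 1000/well, exposed to compounds for 40 hr at 37 °C in complete medium; cellular ATP read by CellTiter-Glo luminescence. AC50 from concentration-response fitted with standard Hill equation.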

[12] = Cellular Toxicity (caspase-3) HepG2 (AID 654); details: HepG2 caspase-3 activation, luminescence, 0% = DMSO only, 100% = tamoxifen; series mostly up to 92.2 µM;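 note: cells exposed to compound for 16 hours before reading; 0% = DMSO alone and 100% = caspase signal from 100 µM tamoxifen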
Outline: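 HepG2 cells (1500/well) in complete medium were treated with compounds for 16 hr at 37 °C. Caspase-3/7 activity was then read as luminescence from peptide-aminoluciferin cleavage. AC50 came from Hill fits, normalized to DMSO and 100 uM tamoxifen.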

[13] = Cellular Toxicity (caspase-3) Jurkat (AID 655); details: Jurkat caspase-3 activation, luminescence, DMSO = 0%, tamoxifen = 100%; at 92.2 µM (top of the series);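 note: cells exposed to compound for 16 h at 37 °C before reading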
Outline: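 Jurkat cells (5000/well) in complete medium exposed 16 h at 37 C; caspase-3/7 activity read by Caspase-Glo luminescence after 20 min at room temperature. Normalized to DMSO and 100 uM tamoxifen; AC50 from Hill fits.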

[14] = Cellular Toxicity (caspase-3) HUV-EC-C (AID 656); details: HUV-EC-C cells, caspase-3 activation (apoptosis), vehicle = 0, 100 µM tamoxifen = 100%; series mostly up to 92.2 µM
Outline: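 HUV-EC-C cells (1000/well) in complete medium, compound-treated 16 h at 37 °C; caspase-3/7 activity read by Caspase-Glo 3/7 luminescence. Normalized to DMSO (basal) and 100 uM tamoxifen (100%); AC50 from Hill-equation concentration-response fits.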

[15] = Cellular Toxicity (caspase-3) SHSY5Y (AID 657); details: SH-SY5Y caspase-3 activation, DMSO zero, 10 µM staurosporine = 100%; series mostly up to 91.7 µM
Outline: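 SH-SY5Y human neuroblastoma cells, 1500/well, exposed to compound for 16 hours at 37 °C in complete medium. Caspase-3/7 activity read by Caspase-Glo luminescence after 1 hr at room temperature, normalized to DMSO and 10 uM staurosporine; AC50 from Hill fit.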

[16] = Cellular Toxicity (caspase-3) BJ (AID 658); details: BJ fibroblasts, luminescence, normalized: DMSO 0%, staurosporine 100%; series mostly up to 91.7 µM
Outline: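 BJ human foreskin fibroblasts, 1000 cells/well, treated 16 hours at 37 °C in complete medium; caspase 3/7 activity by Caspase-Glo luminescence after 1 hr at room temperature. Normalized to DMSO and 10 uM staurosporine; AC50 from Hill fits.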

[17] = Cellular Toxicity (caspase-3) MRC-5 (AID 659); details: MRC-5 cells, luminescence, normalized: DMSO 0%, 10 µM staurosporine 100%; series mostly up to 91.7 µM
Outline: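 MRC-5 human normal lung fibroblasts, 1500 cells/well, treated 16 h at 37 °C in complete medium. Caspase 3/7 measured by Caspase-Glo luminescence after 1 h at room temperature. Normalized to DMSO and 10 uM staurosporine; AC50 from Hill fit.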

[18] = Cellular Toxicity (caspase-3) Mesangial (AID 660); details: mesangial cells, normalized: DMSO 0%, 100 µM tamoxifen 100%; series mostly up to 91.7 µM
Outline: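 Human renal glomerular mesangial cells (1000/well) were treated with compounds for 16 h at 37 °C in complete medium, then caspase 3/7 activity was read by Caspase-Glo luminescence. Data were normalized to DMSO and 100 uM tamoxifen; AC50 from Hill fits.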

[19] = Cellular Toxicity (caspase-3) H-4-II-E (AID 663); details: H-4-II-E rat hepatoma; Potency: caspase-3 activation; series mostly up to 92.2 µM;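 note: cells exposed to compound for 16 hr before readout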
Outline: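 Rat hepatoma H-4-II-E cells (1500/well) plated 5 hr, then exposed to compound titrations for 16 hr at 37 °C. Caspase-Glo 3/7 luminescence read after 20 min at RT; data normalized to DMSO and 100 uM tamoxifen, AC50 from Hill fits.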

[20] = Cellular Toxicity (caspase-3) Hek293 (AID 664); details: HEK293 caspase-3 activation, DMSO = 0%, 100 µM tamoxifen = 100%; series mostly up to 92.2 µM;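 note: cells exposed to compound for 16 h at 37 °C before readout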
Outline: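 HEK293 cells were exposed to compounds in complete medium for 16 hr at 37 °C, then caspase-3/7 activity was read by Caspase-Glo 3/7 luminescence after 20 min at room temperature. Data normalized to DMSO and 100 uM tamoxifen; AC50 from Hill fits.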

[21] = Cellular Toxicity (caspase-3) N2a (AID 665); details: N2a cells, luminescence, normalized: DMSO 0%, 10 µM staurosporine 100%; series mostly up to 92.2 µM;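 note: compound exposure lasted 16 h at 37 °C before readout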
Outline: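 Mouse N2a neuroblastoma cells (1500/well) were treated with compounds for 16 h at 37 °C, then caspase-3/7 activity was read by Caspase-Glo luminescence after 1 h at room temperature. Data were normalized to DMSO and 10 uM staurosporine; AC50 from Hill fits.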

O=C(/C=C/c1ccc(O)c(O)c1)O[C@@H](C(=O)O)[C@@H](OC(=O)/C=C/c1ccc(O)c(O)c1)C(=O)O
inactive: Potency [1] > 92 µM | Potency [2] > 92 µM | Potency [3] > 92 µM | Potency [4] > 92 µM | Potency [5] | activity change, negative = cytotoxicity [6] -0.47% | Potency [7] | outcome [8] | Potency [9] | Potency [10] | activity change, negative = cytotoxicity [11] -5.23% | outcome [12] | caspase-3 activation [13] 1.83% | outcome [14] | outcome [15] | outcome [16] | outcome [17] | outcome [18] | Potency [19] | outcome [20] | outcome [21]
